Laboratory results taken from PubChem BioAssay AID1850 (Southern Research Specialized Biocontainment Screening …, 2009).
Out of some 310,000 compounds screened, about 1,000 (0.32%) were called active. The rule behind the calls is not given here. Only a sample is shown. Entries with a potency or affinity are not part of this list.

experiment: Inhibition of PhoP regulon, Salmonella typhi GFP reporter cells, confirmation, 4 h (AID 1850); conditions: Salmonella Typhi PhoP-promoter GFP reporter, fluorescence, at 50 µM, active compounds read high;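 note: 0% = induced wells with vehicle and 100% = uninduced wells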

SMILES | inhibition
Cn1c(=O)oc2cc(S(=O)(=O)NCc3ccccn3)ccc21 | 0.2% (inactive)
Cc1cc(C)cc(NC(=S)/N=C(\N)Nc2nc(C)c3ccccc3n2)c1 | -5.71% (inactive)
Cc1ccc(COC(=O)c2ccc3ccccc3n2)cc1 | -0.98% (inactive)
O=C(Cc1ccc(F)cc1)c1ccc(O)cc1O | -11.9% (inactive)
COc1ccc(CC(=O)c2ccc(O)cc2O)cc1 | -0.72% (inactive)
C=CCOCCN1C(=O)C2C(c3ccccc3)C=CC(c3ccccc3)C2C1=O (configuration not stated) | 5.25% (inactive)
CCc1nnc(NC(=O)[C@@H]2CCCN2S(=O)(=O)c2ccc3c(c2)OCCO3)s1 | -7.63% (inactive)
CN1CCN(CCCN2c3ccccc3Sc3ccc(C(F)(F)F)cc32)CC1 | 5.34% (inactive)
OCCN1CCN(CCCN2c3ccccc3Sc3ccc(Cl)cc32)CC1 | 4.15% (inactive)
CN1CCCCC1CCN1c2ccccc2Sc2ccc(S(C)=O)cc21 (configuration not stated) | 0.68% (inactive)
CN1CCCC(CN2c3ccccc3Sc3ccccc32)C1 (configuration not stated) | -0.92% (inactive)
CN1CCN(CCC(=O)N2c3ccccc3Sc3ccc(Cl)cc32)CC1 | -0.99% (inactive)
CN1CCN(CCCN2c3ccccc3Sc3ccc(S(=O)(=O)N(C)C)cc32)CC1 | 0.8% (inactive)
O=C(Nc1cccc(-n2cccn2)c1)C1CCCN(Cc2cccc(F)c2F)C1 (configuration not stated) | -4.31% (inactive)
N/C(=N\OC(=O)c1ccc(Br)cc1)c1ccncc1 | 5.21% (inactive)
COc1ccc(OC)c(S(=O)(=O)N2CCC(C(=O)NCc3ccc4c(c3)OCO4)CC2)c1 | -8.79% (inactive)
Cc1ccc2cc(CCNC(=O)c3cccs3)c(=O)[nH]c2c1C | 3.08% (inactive)
CCOc1ccc(S(=O)(=O)N2CCN(C(=O)c3ccc(-n4cncn4)c([N+](=O)[O-])c3)CC2)cc1 | -1.56% (inactive)
COc1ccc(N2CCN(C(c3cccs3)C(C)NS(C)(=O)=O)CC2)cc1 (configuration not stated) | -6.29% (inactive)
COc1ccc(Cc2c(C)nc(N)nc2Cl)cc1 | -7.38% (inactive)
Cc1nc(N)nc(Cl)c1Cc1ccc(Cl)cc1 | -7.07% (inactive)
CCCCN(C)CCNC(=O)c1cc2cc3ccc(OC)cc3nc2o1 | 7.2% (inactive)
CCN(CC(=O)Nc1ccccc1C(F)(F)F)C(=O)CN1C(=O)NC2(CCCCC2)C1=O | -5.21% (inactive)
Nc1nc(SCC(=O)Nc2ccccc2Sc2ccccc2)n[nH]1 | -1.42% (inactive)
COc1ccccc1NC(=O)CCn1cccc1 | -6.32% (inactive)
C/C(=N\Nc1ccc2nncn2n1)c1cccs1 | 4.31% (inactive)
C/C(=N\Nc1ccc2nncn2n1)c1ccco1 | 2.03% (inactive)
